IL1B secr inh: inflammasome signaling inhibition, IL-1 beta readout; 4.7% of 360,000 active; activity change, % at 57.5 µM; THP-1 LPS/ATP IL-1B secretion, AlphaLISA, 16 h; stronger effect = lower value; in the data active = activity change below about -50%; inconclusive = mostly about -30% to -49%
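THP-1 cells pretreated 1 hr with compounds (up to 57.5 uM final), then stimulated with LPS (250 ng/mL final) plus ATP (1.25 mM final); secreted IL-1B measured by AlphaLISA after 16 hr, decreased signal indicating inhibition.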
TDP1 cell noCPT: qHTS for Inhibitors of human tyrosyl-DNA phosphodiesterase 1 (TDP1): qHTS in cells in absence of CPT; 15% of 420,000 active; DT40 Tdp1-/- hTDP1 cells, no CPT, ATP luminescence, 48 h; Potency, µM (highest dose often 46.2 µM), usual class: inhibitors; also: nearly all actives have a fitted effect of over 55% in size
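Chicken DT40 Tdp1-/- cells stably complemented with human TDP1 were seeded at 400 cells/well with DMSO in place of 20 nM camptothecin. After compound pinning, cells grew at least 48 hr at 37 °C; viability read by CellTiter-Glo luminescence.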
HT1080 IDH1KD tx: HT-1080 IDH1 knockdown cell toxicity (counter line); HT-1080 IDH1 knockdown viability, ATP luminescence, 48 h; Potency, µM (titrated, usually from 46.1 µM), hits mostly cytotoxic; 2% of 360,000 active; AID 686971
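Luminescent ATP read-out (CellTiter-Glo, 10 min at room temperature) after 48 h compound exposure at 37 °C gave viability of IDH1-knockdown HT-1080 cells. Activity was normalised to DMSO and cell-free wells, then fitted as concentration-response curves.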
HT1080NT lethal: kills 2HG-producing HT-1080-NT fibrosarcoma cells; HT-1080-NT fibrosarcoma viability, CellTiter-Glo ATP luminescence, 48 h; Potency, µM (doses to about 46.1 µM), hits mostly cytotoxic; 1.6% of 360,000 active; AID 686970;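 also: NT is the 2HG producing partner of a matched IDH1 knockdown line; nearly all actives have a fitted effect of over 55% in size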
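HT-1080-NT fibrosarcoma cells (2HG-overproducing), 750 cells/well in RPMI with 5% FBS, dosed after 2 h and incubated 48 h at 37C. CellTiter-Glo luminescence normalized to DMSO and no-cell wells; concentration-response curves fitted and classed.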
uPA generation: cell surface uPA generation inhibition; cell surface uPA generation assay, qHTS; Potency, µM (top dose mostly 38.3 µM), actives largely listed as inhibitors; 0.31% of 330,000 active; AID 540303; active = well fitted inhibition curve with a large enough effect; inconclusive = small, poorly fitted or top-dose-only effect; inactive = no such curve, though single readings can be large or run the other way; tested in mouse RAW 264.7 cells; also: nearly all actives have a fitted effect of over 55% in size
TDP1 cell CPT: growth inhibition of DT40 Tdp1-/-;hTDP1 cells with camptothecin (screen for TDP1 inhibitors). chicken DT40 Tdp1-/-;hTDP1 cells + 20 nM CPT, ATP luminescence, 48 h. Potency, µM (titrated, usually from 46.2 µM), usual class: inhibitors. 12% of 420,000 active. AID 686979; also: nearly all actives have a fitted effect of over 55% in size
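Cell growth measured by CellTiter-Glo luminescence after a minimum 48 h, 37 C compound exposure with 20 nM CPT in Tdp1-knockout DT40 cells stably expressing hTDP1, seeded 400/well; qHTS titration format.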
Hits are given with their value; 0 = inactive; ? = inconclusive; - = not tested or not shown; [ ] = remark or other dose. In the library only some 19% were active in any assay of this set; here they are far more common. Unless noted, calls follow the shape of the dose curve; as a rule, active = well fitted curve in the direction sought with a large enough effect; inconclusive = small, poorly fitted or top-dose-only effect, or another doubt; inactive = no such curve, though single readings can be large; an effect the other way counts as inactive or inconclusive.

SMILES	IL1B secr inh	TDP1 cell noCPT	HT1080 IDH1KD tx	HT1080NT lethal	uPA generation	TDP1 cell CPT
CC(C)NC(=O)N(O)C1N(Cc2ccc3c(c2)OCO3)C(=S)SC1(C)C (configuration not stated)	0	14.6µM	0	0	0	?
CCc1nc2ccc(C(=O)NCc3ccc4c(c3)OCO4)cn2c1N(CCC(C)C)CCN(C)C	0	?	?	21µM	-	21µM
CN1CC[C@@]2(CCCN(C(=O)c3cccn3C)C2)C1	-	0	-	-	-	0
O=C(Nc1ccccc1)N1CCN(S(=O)(=O)c2ccccc2)CC1	0	0	?	0	0	0
CCCCn1c(SCC(=O)N2CCC(C)CC2)nc2ccsc2c1=O	0	14.6µM	0	0	-	?
CCC(C)c1ccc2oc(-c3ccc(NC(=O)Cn4cnc5c(=O)n(C)c(=O)n(C)c54)cc3)nc2c1 (configuration not stated)	0	15µM	0	0	0	21µM
CC(=O)Oc1ccc2nonc2c1OC(C)=O	-	5.62µM	-	-	-	5.62µM
Cc1cccc(N(CC(=O)NCCSCc2cccc(Cl)c2)S(=O)(=O)c2ccccc2)c1C	-	21µM	-	-	-	?
CN(Cc1ccccc1)C(=O)Nc1c(Cl)cccc1Cl	0	0	?	0	-	0
O=C(Nc1cccc(S(=O)(=O)NC2=NCCCCC2)c1)c1ccc(Cl)cc1	0	11.6µM	0	0	0	23.1µM
O=C(N/N=C/c1ccc(Cl)cc1)c1n[nH]c2c1CCCC2	0	0.92µM	0.52µM	0.41µM	0	0.58µM
CCCn1c2c(c(=N)c3c1CCC3)CCCC2	0	5.17µM	0	0	0	9.2µM
CC(C)C[C@H]1CNC(=S)N1CC1CCCN1C[C@H](CC(C)C)N1C[C@H](CC(C)C)N(CC2CCCCCC2)C1=S (some centres not stated)	0	16µM	0	0	0	18µM
CC(NC(=O)C1CCN(S(=O)(=O)c2cccs2)CC1)c1cccc(Cl)c1 (configuration not stated)	0	0	0	0	0	0
O=C(c1csc2c1CCCC2)N1CCN(c2ccc(F)cc2)CC1	0	?	0	0	0	?
Cn1c2c(c(=O)n(C)c1=O)C(C(F)(F)F)(C(F)(F)F)N=C(CCC1CCCCC1)N2	-58.1	3.66µM	?	?	0	2.59µM
C[C@H]1CN=C(Nc2ccccc2)N1CC1CCC1	0	0	0	0	0	0
Cc1cccc(NC(=O)C(=O)NCC(c2cccnc2)N2CCN(Cc3ccccc3)CC2)c1 (configuration not stated)	-	16µM	-	-	-	23µM
C[C@H](O)[C@@H]1C(=O)N2CCc3c([nH]c4ccccc34)[C@@H]2C[C@@H]1N(C)S(=O)(=O)c1ccccc1	0	23µM	0	0	-	?
CC(=O)Nc1ccc(-c2csc(Nc3ccc(Cl)cn3)n2)cc1	0	?	?	0	0	?
C/C=C/COC(=O)c1[nH]c2c(c1C)C(=O)CC(c1ccco1)C2 (configuration not stated)	0	0.21µM	0.65µM	1µM	?	0.29µM
Cc1ccc(-c2cc(C(=O)Nc3ccc(S(=O)(=O)Nc4ncccn4)cc3)[nH]n2)c(O)c1C	0	?	0	0	0	?
COc1cc(C)c(NC(=S)Nc2cccc(Cl)c2C)cc1OC	0	0	0	0	0	0
CC1CCN(c2oc(-c3ccc(COc4ccccc4)o3)nc2C#N)CC1	-	10.3µM	-	-	-	20.6µM
Cc1ccccc1-c1nc2c3ccccc3nc(=S)n2[nH]1	0	3.26µM	0	0	0	4.11µM
SMILES	IL1B secr inh	TDP1 cell noCPT	HT1080 IDH1KD tx	HT1080NT lethal	uPA generation	TDP1 cell CPT
CCn1c(=O)c([N+](=O)[O-])c(N2CCSCC2)c2ccccc21	0	23.1µM	0	0	0	?
COc1ccc(CN2CCN(C(=O)c3ccc(S(=O)(=O)N4CCCCCC4)cc3)CC2)cc1	?	14.6µM	0	16.4µM	0	?
CCc1ccc(C(=O)c2cn(CC(=O)Nc3cc(F)ccc3F)c3nc(C)ccc3c2=O)cc1	-	0	-	-	-	0
COc1cccc(Cn2c(=O)cnc3cnc(Oc4ccccc4)nc32)c1	-	0	-	-	-	0
COc1ccc(N/N=C/c2c(C(=O)O)ccc3ccccc23)cc1	0	3.3µM	?	?	10µM	2.6µM
CCOC(=O)N1C2c3ccccc3C(c3ccccc32)N1C(=O)OCC	0	?	0	0	0	?
C=CCNC(=O)NC(=O)COC(=O)CC(NC(N)=O)c1ccc(Cl)cc1 (configuration not stated)	0	?	0	0	0	0
N#Cc1nc(-c2ccc(OCc3ccccc3)cc2)oc1NCCCn1ccnc1	?	20.6µM	0	0	0	?
CCCCN(C(=O)c1cc(CC)c(C)s1)c1c(N)n(CCC)c(=O)[nH]c1=O	0	0	0	0	0	0
COc1ccc(CCNC(=O)Cn2nnc(C(=O)Nc3cc(C)ccc3C)c2N)cc1OC	0	0	0	0	0	?
CC(C)C(=O)Nc1ccc(Nc2ccccc2)cc1	0	10.3µM	0	0	0	11.6µM
CCOc1ccc(CNC(=O)c2cnc3sc(N4CCCCCC4)nn3c2=O)cc1OC	-	0	-	-	-	0
CCOc1ccccc1NC(=O)CSc1nc(-c2cccs2)cc(C(F)(F)F)n1	-	0	-	-	-	0
Cc1nc2c(OCc3ccc(OC(F)F)cc3)cccn2c1N(C)C(=O)CCC1CCCC1	-58	10µM	?	?	-	13µM
CCCCn1nnnc1C(c1ccccc1)N1CCN(c2ccc(F)cc2)CC1 (configuration not stated)	0	?	0	0	-	?
Oc1ccc2ccccc2c1CN1CCN(c2ccccc2)CC1	0	0	0	0	0	0
OCC1(Cc2cccc(F)c2)CCN(Cc2cccc3nccnc23)CC1	?	0	0	0	0	0
COc1cc(NC(=O)C2(C)CCCN(C(C)C)C2)cc(OC)c1OC (configuration not stated)	0	0	0	0	-	0
CC1=CS(=O)(=O)CC1Sc1nc2ccccc2[nH]1 (configuration not stated)	0	0	0	0	0	0
CC1CN(S(=O)(=O)c2cc(C(=O)NCc3ccncc3)ccc2Cl)CC(C)O1 (configuration not stated)	0	0	0	0	0	0
O=C(N/N=C\C=C\c1ccco1)C1COc2ccccc2O1 (configuration not stated)	0	10µM	?	?	0	2.6µM
CC1(C(=O)Nc2ccc3c(c2)OCCO3)CN(S(C)(=O)=O)CC(=O)N1CCCn1ccnc1 (configuration not stated)	?	0	0	0	-	0
